In paper PMC11006913:

Legend:
Experiment in all cases: PBM; 200 nM protein, PBS
Conditions in all cases: dsDNA, one strand shown
[1] = molecular target: HOXD13 (Homo sapiens, UniProt P35453 263-343, T313R)
[2] = molecular target: HOXD13 (Homo sapiens, UniProt P35453 263-343)
[3] = molecular target: HOXD13 (Homo sapiens, UniProt P35453 263-343, T313A)
[4] = molecular target: T1, SIX6 (Homo sapiens, UniProt O95475 114-200, T165A)
T1 sequence: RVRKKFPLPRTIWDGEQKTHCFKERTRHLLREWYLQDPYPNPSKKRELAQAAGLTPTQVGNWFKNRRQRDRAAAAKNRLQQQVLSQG

[5] = molecular target: T2, NKX2-6 (Homo sapiens, UniProt A6NCS4 118-204)
T2 sequence: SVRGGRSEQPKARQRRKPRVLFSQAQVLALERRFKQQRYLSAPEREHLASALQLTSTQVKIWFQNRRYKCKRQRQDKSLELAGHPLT

HOXD13 (Homo sapiens, UniProt P35453 263-343, T313A), sequence (P35453 263-343 T313A): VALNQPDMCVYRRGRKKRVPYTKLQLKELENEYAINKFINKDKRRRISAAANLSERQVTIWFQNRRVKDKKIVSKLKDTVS
HOXD13 (Homo sapiens, UniProt P35453 263-343, T313R), sequence (P35453 263-343 T313R): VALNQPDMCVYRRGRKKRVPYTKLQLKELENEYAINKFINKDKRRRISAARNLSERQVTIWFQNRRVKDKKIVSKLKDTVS
HOXD13 (Homo sapiens, UniProt P35453 263-343), sequence (P35453 263-343): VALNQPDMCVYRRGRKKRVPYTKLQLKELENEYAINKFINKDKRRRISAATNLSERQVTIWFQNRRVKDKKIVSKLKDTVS

Q: What does the source list for CCTATAAA?
A: binding signal [1]: 11.1 upbm affinity estimate (log intensity, higher = more binding, comparable within an allelic series); binding signal [2]: 12.3 upbm affinity estimate (log intensity, higher = more binding, comparable within an allelic series); binding signal [3]: 12.1 upbm affinity estimate (log intensity, higher = more binding, comparable within an allelic series)

Q: With ACGGTCCC as the sequence, how does the binding signal [1] read?
A: 9.51 upbm affinity estimate (log intensity, higher = more binding, comparable within an allelic series)

Q: And the binding signal [2]?
A: 9.34 upbm affinity estimate (log intensity, higher = more binding, comparable within an allelic series)

Q: And the binding signal [3]?
A: 9.69 upbm affinity estimate (log intensity, higher = more binding, comparable within an allelic series)

Q: With CCCTGGAG as the sequence, how does the binding signal [1] read?
A: 9.64 upbm affinity estimate (log intensity, higher = more binding, comparable within an allelic series)

Q: What about the binding signal [2] of the same sequence?
A: 9.55 upbm affinity estimate (log intensity, higher = more binding, comparable within an allelic series)

Q: What about the binding signal [3] of the same sequence?
A: 9.78 upbm affinity estimate (log intensity, higher = more binding, comparable within an allelic series)

Q: What does the source list for CATGTATA?
A: binding signal [1]: 10.3 upbm affinity estimate (log intensity, higher = more binding, comparable within an allelic series); binding signal [2]: 10.8 upbm affinity estimate (log intensity, higher = more binding, comparable within an allelic series); binding signal [3]: 11 upbm affinity estimate (log intensity, higher = more binding, comparable within an allelic series)

Q: How did the binding signal [1] turn out when CACCGGTG was run?
A: 9.69 upbm affinity estimate (log intensity, higher = more binding, comparable within an allelic series)

Q: What about the binding signal [2] of the same sequence?
A: 9.58 upbm affinity estimate (log intensity, higher = more binding, comparable within an allelic series)

Q: And the binding signal [3]?
A: 9.72 upbm affinity estimate (log intensity, higher = more binding, comparable within an allelic series)

Q: For ATATAAAC, which binding signal [1] is on record?
A: 10.8 upbm affinity estimate (log intensity, higher = more binding, comparable within an allelic series)

Q: What about the binding signal [2] of the same sequence?
A: 11.8 upbm affinity estimate (log intensity, higher = more binding, comparable within an allelic series)

Q: And the binding signal [3]?
A: 11.5 upbm affinity estimate (log intensity, higher = more binding, comparable within an allelic series)

Q: For CAGGCGAC, which binding signal [1] is on record?
A: 9.59 upbm affinity estimate (log intensity, higher = more binding, comparable within an allelic series)

Q: And the binding signal [2]?
A: 9.52 upbm affinity estimate (log intensity, higher = more binding, comparable within an allelic series)

Q: What about the binding signal [3] of the same sequence?
A: 9.66 upbm affinity estimate (log intensity, higher = more binding, comparable within an allelic series)

Q: How did the binding signal [1] turn out when CTGGCCCC was run?
A: 9.44 upbm affinity estimate (log intensity, higher = more binding, comparable within an allelic series)

Q: And the binding signal [2]?
A: 9.38 upbm affinity estimate (log intensity, higher = more binding, comparable within an allelic series)

Q: What about the binding signal [3] of the same sequence?
A: 9.45 upbm affinity estimate (log intensity, higher = more binding, comparable within an allelic series)

Q: AATAAACC was tested. Which binding signal [1] did it give?
A: 10.6 upbm affinity estimate (log intensity, higher = more binding, comparable within an allelic series)

Q: What about the binding signal [2] of the same sequence?
A: 11.8 upbm affinity estimate (log intensity, higher = more binding, comparable within an allelic series)

Q: What about the binding signal [3] of the same sequence?
A: 11.6 upbm affinity estimate (log intensity, higher = more binding, comparable within an allelic series)

Q: Which binding signal [1] does the source give for GTTTAATA here?
A: 10.8 upbm affinity estimate (log intensity, higher = more binding, comparable within an allelic series)

Q: What about the binding signal [2] of the same sequence?
A: 11.8 upbm affinity estimate (log intensity, higher = more binding, comparable within an allelic series)

Q: What about the binding signal [3] of the same sequence?
A: 11.6 upbm affinity estimate (log intensity, higher = more binding, comparable within an allelic series)

Q: How did the binding signal [1] turn out when CCGTAAAA was run?
A: 10.5 upbm affinity estimate (log intensity, higher = more binding, comparable within an allelic series)

Q: What about the binding signal [2] of the same sequence?
A: 11.8 upbm affinity estimate (log intensity, higher = more binding, comparable within an allelic series)

Q: And the binding signal [3]?
A: 11.6 upbm affinity estimate (log intensity, higher = more binding, comparable within an allelic series)

Q: How did the binding signal [1] turn out when GGGTTGAA was run?
A: 9.64 upbm affinity estimate (log intensity, higher = more binding, comparable within an allelic series)

Q: And the binding signal [2]?
A: 9.57 upbm affinity estimate (log intensity, higher = more binding, comparable within an allelic series)

Q: And the binding signal [3]?
A: 9.62 upbm affinity estimate (log intensity, higher = more binding, comparable within an allelic series)

Q: GAGGGGCC was tested. Which binding signal [1] did it give?
A: 9.41 upbm affinity estimate (log intensity, higher = more binding, comparable within an allelic series)

Q: What about the binding signal [2] of the same sequence?
A: 9.46 upbm affinity estimate (log intensity, higher = more binding, comparable within an allelic series)

Q: And the binding signal [3]?
A: 9.41 upbm affinity estimate (log intensity, higher = more binding, comparable within an allelic series)

Q: What does the source list for CCTGAAGG?
A: binding signal [1]: 9.53 upbm affinity estimate (log intensity, higher = more binding, comparable within an allelic series); binding signal [2]: 9.53 upbm affinity estimate (log intensity, higher = more binding, comparable within an allelic series); binding signal [3]: 9.6 upbm affinity estimate (log intensity, higher = more binding, comparable within an allelic series)

Q: CACCGCCA was tested. Which binding signal [1] did it give?
A: 9.56 upbm affinity estimate (log intensity, higher = more binding, comparable within an allelic series)

Q: And the binding signal [2]?
A: 9.65 upbm affinity estimate (log intensity, higher = more binding, comparable within an allelic series)

Q: And the binding signal [3]?
A: 9.8 upbm affinity estimate (log intensity, higher = more binding, comparable within an allelic series)

Q: For GTTTTATA, which binding signal [1] is on record?
A: 10.8 upbm affinity estimate (log intensity, higher = more binding, comparable within an allelic series)

Q: What about the binding signal [2] of the same sequence?
A: 11.8 upbm affinity estimate (log intensity, higher = more binding, comparable within an allelic series)

Q: What about the binding signal [3] of the same sequence?
A: 11.6 upbm affinity estimate (log intensity, higher = more binding, comparable within an allelic series)

Q: With CCGCCCGG as the sequence, how does the binding signal [1] read?
A: 9.44 upbm affinity estimate (log intensity, higher = more binding, comparable within an allelic series)

Q: What about the binding signal [2] of the same sequence?
A: 9.37 upbm affinity estimate (log intensity, higher = more binding, comparable within an allelic series)

Q: And the binding signal [3]?
A: 9.62 upbm affinity estimate (log intensity, higher = more binding, comparable within an allelic series)

Q: With AGTTTATA as the sequence, how does the binding signal [1] read?
A: 10.7 upbm affinity estimate (log intensity, higher = more binding, comparable within an allelic series)

Q: What about the binding signal [2] of the same sequence?
A: 11.9 upbm affinity estimate (log intensity, higher = more binding, comparable within an allelic series)

Q: And the binding signal [3]?
A: 11.6 upbm affinity estimate (log intensity, higher = more binding, comparable within an allelic series)

Q: Which results are given for ACCAGGGG?
A: binding signal [1]: 9.62 upbm affinity estimate (log intensity, higher = more binding, comparable within an allelic series); binding signal [2]: 9.61 upbm affinity estimate (log intensity, higher = more binding, comparable within an allelic series); binding signal [3]: 9.9 upbm affinity estimate (log intensity, higher = more binding, comparable within an allelic series)

Q: With CGTGCCCC as the sequence, how does the binding signal [1] read?
A: 9.51 upbm affinity estimate (log intensity, higher = more binding, comparable within an allelic series)

Q: And the binding signal [2]?
A: 9.62 upbm affinity estimate (log intensity, higher = more binding, comparable within an allelic series)

Q: And the binding signal [3]?
A: 9.71 upbm affinity estimate (log intensity, higher = more binding, comparable within an allelic series)

Q: With GGTGTAGA as the sequence, how does the binding signal [4] read?
A: 10.3 upbm affinity estimate (log intensity, higher = more binding, comparable within an allelic series)

Q: Which binding signal [4] does the source give for AAGGTGTA here?
A: 10.1 upbm affinity estimate (log intensity, higher = more binding, comparable within an allelic series)

Q: AACACTCC was tested. Which binding signal [5] did it give?
A: 11.3 upbm affinity estimate (log intensity, higher = more binding, comparable within an allelic series)

Q: AATTACGC was tested. Which binding signal [5] did it give?
A: 11.3 upbm affinity estimate (log intensity, higher = more binding, comparable within an allelic series)

Q: Which binding signal [5] does the source give for CGTAATAA here?
A: 11 upbm affinity estimate (log intensity, higher = more binding, comparable within an allelic series)

Q: How did the binding signal [4] turn out when AGTGTCAA was run?
A: 10.3 upbm affinity estimate (log intensity, higher = more binding, comparable within an allelic series)

Q: CGCCCCCA was tested. Which binding signal [1] did it give?
A: 9.33 upbm affinity estimate (log intensity, higher = more binding, comparable within an allelic series)

Q: What about the binding signal [2] of the same sequence?
A: 9.3 upbm affinity estimate (log intensity, higher = more binding, comparable within an allelic series)

Q: What about the binding signal [3] of the same sequence?
A: 9.5 upbm affinity estimate (log intensity, higher = more binding, comparable within an allelic series)

Q: CGCCCGCG was tested. Which binding signal [1] did it give?
A: 9.5 upbm affinity estimate (log intensity, higher = more binding, comparable within an allelic series)

Q: And the binding signal [2]?
A: 9.42 upbm affinity estimate (log intensity, higher = more binding, comparable within an allelic series)

Q: And the binding signal [3]?
A: 9.59 upbm affinity estimate (log intensity, higher = more binding, comparable within an allelic series)

Q: Which results are given for CATATAAA?
A: binding signal [1]: 10.9 upbm affinity estimate (log intensity, higher = more binding, comparable within an allelic series); binding signal [2]: 12.1 upbm affinity estimate (log intensity, higher = more binding, comparable within an allelic series); binding signal [3]: 11.9 upbm affinity estimate (log intensity, higher = more binding, comparable within an allelic series)

Q: With AGTGTCAC as the sequence, how does the binding signal [4] read?
A: 10.4 upbm affinity estimate (log intensity, higher = more binding, comparable within an allelic series)

Q: How did the binding signal [4] turn out when GAGTGTCA was run?
A: 10.3 upbm affinity estimate (log intensity, higher = more binding, comparable within an allelic series)

Q: For TAGTGTCA, which binding signal [4] is on record?
A: 10.4 upbm affinity estimate (log intensity, higher = more binding, comparable within an allelic series)

Q: With CTAAGTTA as the sequence, how does the binding signal [5] read?
A: 11.2 upbm affinity estimate (log intensity, higher = more binding, comparable within an allelic series)

Q: How did the binding signal [4] turn out when GTGTCATA was run?
A: 10.8 upbm affinity estimate (log intensity, higher = more binding, comparable within an allelic series)

Q: Which binding signal [4] does the source give for AAGGTGTC here?
A: 10.5 upbm affinity estimate (log intensity, higher = more binding, comparable within an allelic series)

Q: How did the binding signal [4] turn out when ATTGACAC was run?
A: 10.5 upbm affinity estimate (log intensity, higher = more binding, comparable within an allelic series)
